Assay results published in PubChem BioAssay AID488852 (National Center for Advancing Translational Sciences (NCATS), 2010).
Active and inactive are the calls of the source. Calls come from the whole dose curve; as a rule, active = well fitted curve in the direction sought with a large enough effect; inconclusive = small, poorly fitted or top-dose-only effect, or another doubt; inactive = no such curve, though single readings can be large or run the other way.

What follows are compounds tested against Lysosomal acid glucosylceramidase (Homo sapiens) (UniProt P04062) (assay: qHTS Assay for Inhibitors and Activators of N370S glucocerebrosidase as a Potential Chaperone Treatment of Gaucher Disease: Activity in N370S Spleen Homogenate Confirmation Using Alternate Substrate for Probe SAR). Details: N370S patient spleen homogenate, resorufin-glucoside fluorescence; series mostly up to 57.5 µM.
Description: NIH Chemical Genomics Center [NCGC] NIH Molecular Libraries Probe Production Centers Network [MLPCN] MLPCN Grant: MH086442-01 Assay Submitter (PI): Wei Zheng Glucocerebrosidase (GC) catalyzes the hydrolysis of beta-glucocerebroside to glucose and ceramide in lysosomes. Mutations in the glucocerebrosidase gene result in Gaucher disease, an autosomal recessive lysosomal storage disorder. Many of the mutations encountered in patients with Gaucher disease are missense alterations that may cause misfolding, decreased stability and/or mistrafficking of this lysosomal protein. […] These inhibitors include iminosugar analogs and three non-iminosugar inhibitors identified from a previous HTS of 62,000 compounds with the wild type recombinant enzyme. However, the enhancement of enzyme activity by the chaperone action of an enzyme inhibitor must be balanced against the direct inhibition of the enzyme. An enzyme activator could also function as a chaperone by binding to the enzyme and helping to correct its misfolding and mistrafficking. While activators for GC have not yet been identified, they may have better therapeutic potential than inhibitors. Therefore the discovery and development of chemical activators may provide a new strategy for the chaperone therapy. We have optimized a new assay using N370S mutant GC derived from the spleen of a Gaucher patient. […] In addition, the MLPCN compound library has expanded, which increases the chance of finding new and better probes. This confirmation assay tests for compound activity in spleen homogenate from a patient homozygous for the N370S mutation using an alternate resorufin-based substrate.
NCGC Assay Protocol Summary: This is a fluorogenic enzyme assay with resorufin-beta-D-glucopyranoside as the substrate and mutant N370S glucocerebrosidase from human spleen homogenate as the enzyme preparation. Upon the hydrolysis of this fluorogenic substrate, the resulting product, […] which can be detected by a standard fluorescence plate reader. Data were normalized to the controls for basal activity (without enzyme) and 100% activity (with enzyme). The AC50 values were determined from concentration-response data modeled with the standard Hill equation. Assay buffer: 50 mM citric acid (titrated with potassium phosphate to pH 5.0), 100 mM potassium chloride, 10 mM sodium chloride, 1 mM magnesium chloride, 0.01% Tween-20. 1536-well assay protocol: (1) Add 2 ul/well of spleen homogenate (27 ug final) (2) Add 23 nL compounds in DMSO solution. The final titration was 0.5 nM to 58 uM. (3) Add 2 ul of substrate (1 mM final) (4) Incubate at 37C for 40 min. (5) Add 2 ul stop solution (1M NaOH and 1M Glycine mixture, pH 10) (6) Detect the assay plate in a ViewLux plate reader (PerkinElmer) with Ex=365 nm and Em=440nm. Keywords: Glucocerebrosidase, beta-glucosidase, Gaucher Disease, pharmacological chaperone, chaperone therapy, high throughput screening, glucocerebrosidase inhibitor, MLSMR, MLSCN, NIH Roadmap, qHTS and NCGC

Sequence of Lysosomal acid glucosylceramidase (Homo sapiens) (P04062 whole entry N409S): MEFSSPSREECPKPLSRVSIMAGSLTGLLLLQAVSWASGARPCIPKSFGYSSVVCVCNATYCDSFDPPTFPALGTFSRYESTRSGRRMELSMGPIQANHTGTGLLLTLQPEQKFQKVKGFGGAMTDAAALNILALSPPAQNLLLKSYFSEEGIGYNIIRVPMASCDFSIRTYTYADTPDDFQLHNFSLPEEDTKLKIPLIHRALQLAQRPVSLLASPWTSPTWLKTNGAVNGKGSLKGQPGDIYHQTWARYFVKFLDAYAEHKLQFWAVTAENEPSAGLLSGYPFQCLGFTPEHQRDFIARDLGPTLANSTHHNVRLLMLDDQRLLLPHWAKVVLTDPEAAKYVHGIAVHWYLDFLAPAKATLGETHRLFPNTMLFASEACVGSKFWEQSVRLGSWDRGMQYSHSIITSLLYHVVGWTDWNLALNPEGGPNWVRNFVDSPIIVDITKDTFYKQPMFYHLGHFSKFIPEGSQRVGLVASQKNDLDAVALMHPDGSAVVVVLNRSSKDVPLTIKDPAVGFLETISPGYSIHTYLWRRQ

outcome, inactive:
COc1ccc(NC(=O)c2cnn3c(C)cc(C)nc23)cc1OC
Cc1cc(C)n2ncc(C(=O)Nc3cccc(C#N)c3)c2n1
C#Cc1ccc(NC(=O)c2cnn3c(C)cc(C)nc23)cc1
Cc1cc(C)n2ncc(C(=O)Nc3ccc4c(c3)OCO4)c2n1
Cc1cc(C)n2ncc(C(=O)NC(C)C)c2n1
Cc1cc(C)n2ncc(C(=O)NCc3ccco3)c2n1
CC(=O)c1ccc(NC(=O)c2cnn3c(C)cc(C)nc23)cc1
Cc1cc(C)n2ncc(C(=O)Nc3ccc4c(c3)OCCO4)c2n1
Cc1ccc(NC(=O)c2cnn3c(C)cc(C)nc23)cc1
CCc1ccc(NC(=O)c2cnn3c(C)cc(C)nc23)cc1
Cc1cc(C)n2ncc(C(=O)Nc3ccncc3)c2n1
Cc1cc(C)n2ncc(C(=O)NC3CCCCC3)c2n1
Cc1cc(C)n2ncc(C(=O)Nc3ccc(C(C)(C)C)cc3)c2n1
Cc1cc(C)n2ncc(C(=O)Nc3cccc(C(F)(F)F)c3)c2n1
Cc1cc(C)n2ncc(C(=O)NC3CCC(C(C)(C)C)CC3)c2n1 (configuration not stated)
Cc1cc(C)n2ncc(C(=O)Nc3ccc(S(C)(=O)=O)cc3)c2n1
Cc1cc(C)n2ncc(C(=O)Nc3ccc(C#N)cc3)c2n1
Cc1cc(C)n2ncc(C(=O)Nc3ccccc3)c2n1
Cc1ccc(NC(=O)c2cnn3c(C)cc(C)nc23)c(C)c1
COc1ccc(NC(=O)c2cnn3c(C)cc(C)nc23)cc1Cl
Cc1cc(C)n2ncc(C(=O)Nc3ccc(C)c(C)c3)c2n1
CNC(=O)c1cnn2c(C)cc(C)nc12
CC(=O)c1cccc(NC(=O)c2cnn3c(C)cc(C)nc23)c1
Cc1cc(C)n2ncc(C(=O)Nc3ccc4c(c3)CCC4)c2n1
Cc1cc(C)n2ncc(C(=O)NCc3ccccc3)c2n1
Cc1cc(C)n2ncc(C(=O)NCC(C)C)c2n1
CC(=O)Nc1ccccc1NC(=O)c1cnn2c(C)cc(C)nc12
COc1ccc(NC(=O)c2cnn3c(C)cc(C)nc23)cc1F
Cc1cccc(NC(=O)c2cnn3c(C)cc(C)nc23)c1
COc1ccc(NC(=O)c2cnn3c(C)cc(C)nc23)cc1
Cc1cc(C)n2ncc(C(=O)Nc3ccc(Br)cc3)c2n1
Cc1cc(C)n2ncc(C(=O)Nc3ccccc3C)c2n1
Cc1cc(C)n2ncc(C(=O)N3CCCC3)c2n1
CC(=O)Nc1ccc(NC(=O)c2cnn3c(C)cc(C)nc23)cc1
COc1cc(NC(=O)c2cnn3c(C)cc(C)nc23)cc(OC)c1OC
O=C(Nc1cnn(Cc2ccc(F)cc2)c1)c1cnn2c(C(F)F)cc(-c3ccccc3)nc12
Cc1cc(C)n2ncc(C(=O)Nc3ccc(C(F)(F)F)cc3)c2n1
